Only some compounds are listed: those with a hit (about 3.4% of all), similar ones and a draw of the others.
MITF primary = blocks human microphthalmia-associated transcription factor | inhibition, % at 2.6 µM | O75030 | AlphaScreen MITF homodimerization, bead proximity signal | hit rate 0.91% among 650,000; in the data active = inhibition above about 50%
Target sequence (O75030 whole entry, looked up): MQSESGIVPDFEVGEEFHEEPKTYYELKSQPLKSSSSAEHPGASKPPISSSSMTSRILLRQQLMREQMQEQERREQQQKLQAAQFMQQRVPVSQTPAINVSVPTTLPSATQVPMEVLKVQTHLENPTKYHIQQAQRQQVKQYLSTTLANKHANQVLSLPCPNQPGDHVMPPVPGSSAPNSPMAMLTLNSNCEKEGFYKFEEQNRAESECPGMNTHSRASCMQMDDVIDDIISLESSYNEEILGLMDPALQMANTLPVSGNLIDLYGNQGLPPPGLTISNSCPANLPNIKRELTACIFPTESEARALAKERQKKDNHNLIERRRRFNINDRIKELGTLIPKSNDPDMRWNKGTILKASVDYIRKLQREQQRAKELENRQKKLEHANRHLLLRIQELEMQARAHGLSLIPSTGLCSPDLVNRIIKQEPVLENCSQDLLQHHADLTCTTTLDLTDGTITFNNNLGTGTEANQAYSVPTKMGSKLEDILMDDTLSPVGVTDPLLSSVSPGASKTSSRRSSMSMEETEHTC
TEAD-YAP block = TEAD-YAP interaction inhibition; inhibition, % at 9.12 µM; AID 1259422; hit rate 1.4% among 640,000; HEK-TIYL cells, TEAD-Gal4/YAP UAS-luciferase luminescence; in the data active = inhibition above about 32%
GPR151 activ = activates the human receptor GPR151. AID 1508602. activation, % at 11.2 µM. hit rate 1% among 650,000. Q8TDV0. PathHunter beta-arrestin GPR151 cells, luminescence; in the data active = activation above about 4.9%
FBW7 activator = activators of human E3 ligase FBW7; AlphaScreen FBW7–phospho-cyclin E peptide binding, activator screen; normalized activity (activation), % at 26.1 µM; hit rate 0.13% among 650,000; in the data active = normalized activity above about 1.9%;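 also: purified mutant Fbw7 with reduced substrate affinity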
GPR151 conf act = human GPR151 activation, confirmation screen; GPR151 PathHunter beta-arrestin cells, luminescence, 90 min; % of EA-reagent control over plate median; shares compounds with GPR151 activ; activation, % at 11.2 µM; 6,700 tested, under 10 active;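 active = mean percent activation across replicates above the confirmation screen cutoff of 4.91%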
GPR119 counter = GPR119 activation, counter-screen for GPR151 activators | hit rate 0.3% among 6,700 | shares compounds with GPR151 activ | GPR119 PathHunter beta-arrestin cells, luminescence, 90 min; 0 = compound-well median, 100 = enzyme-acceptor control | activation, % at 11.2 µM;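 active = mean percent activation in the counterscreen above 29.09%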;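 also: counterscreen on off-target GPR119 to flag nonselective hits from the GPR151 activator screen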
Each line names hits and unclear results; the compound was inactive in the other large screens (follow-up assays come after a bar, where shown).

CC(C)(C)c1nnc(NC(=O)c2ccc(Cl)nc2Cl)s1	GPR151 activ 8.1 | GPR151 conf act inactive | GPR119 counter inactive
CC(C)(C)c1nnc(Nc2cc(Cl)ccc2Cl)[nH]c1=O	GPR151 activ 5.7 | GPR151 conf act inactive | GPR119 counter inactive
COc1ccc(NC(=O)c2sc3ncn(CC(=O)Nc4ccc(C)c(Cl)c4)c(=O)c3c2C)c(OC)c1	none
COc1ccccc1N(CC(=O)Nc1ccccc1C(=O)NCC(C)C)S(C)(=O)=O	GPR151 activ 13 | GPR151 conf act inactive | GPR119 counter inactive
CC[n+]1cccc2ccc3cccnc3c21	none
CC1=NN(c2ccc(Br)cc2)C(=O)/C1=C/c1ccc(C)s1	GPR151 activ 7.5 | GPR151 conf act inactive | GPR119 counter inactive
COc1cccc(CN2CCN(C(=O)c3ccc(F)cc3)CC2)c1OC	none
CN1C=C(C(N)=O)C=CC1=C1C(=O)c2ccccc2C1=O	none
COc1cc(Nc2nc(SCc3ccc(F)cc3)nc3ccccc23)cc(OC)c1	GPR151 activ 5.0 | GPR151 conf act inactive | GPR119 counter inactive
CCCn1nnnc1SCC(=O)Nc1cccc(NC(C)=O)c1	GPR151 activ 5.2 | GPR151 conf act inactive | GPR119 counter inactive
COc1ccc(/C=C2\C(=N)N3N=C(S(=O)(=O)CC(C)C)SC3=NC2=O)cc1OC	none
O=C(Nc1nccs1)C1CCCCC1	none
COc1ccc(Nc2nc3nonc3nc2Nc2ccc(OC)cc2)cc1	none
CN1CCN(C(=O)c2ccc(-c3ccc(C(=O)NCc4cccc(C(F)(F)F)c4)s3)cc2)CC1	none
S=C(NCCCn1ccnc1)Nc1ccc(Br)cc1	GPR151 activ 5.1 | GPR151 conf act inactive | GPR119 counter inactive
CCCC(=O)N(c1ccc2oc(C)c(C(=O)OC)c2c1)S(=O)(=O)c1ccc2ccccc2c1	GPR151 activ 5.2 | GPR151 conf act inactive | GPR119 counter inactive
CC(=O)c1ccc(N=Nc2c(C)[nH][nH]c2=O)cc1	none
N#Cc1c(NC(=O)COc2ccc(Cl)cc2)sc2c1CCC2	none
CCCOc1ccccc1CNC(C)(C)C	GPR151 activ 9.3 | GPR151 conf act inactive | GPR119 counter inactive
O=C(Cn1c2ccccc2c(=O)c2ccccc21)Nc1c(F)cccc1F	none
COc1cc(/C=N/n2c(-c3ccncc3)n[nH]c2=S)cc(Br)c1O	GPR151 activ 5.0 | GPR151 conf act inactive | GPR119 counter inactive
CCn1cc(CN2CCCN(c3nc(C)c4cc(C)c(C)cc4n3)CC2)c(C)n1	none
CCOC(CCn1c(SC(CC)C(=O)NCc2cccnc2)nc2ccccc2c1=O)OCC (centres undefined)	GPR151 activ 7.0 | GPR151 conf act inactive | GPR119 counter inactive
Clc1cccc(-n2cc(-c3ccccc3)c3c(N4CCN(c5ccccc5Cl)CC4)ncnc32)c1	none
O=C(c1ccco1)N1CCC(Cn2c(COc3ccccc3)nc3ccccc32)CC1	GPR151 activ 7.5 | GPR151 conf act inactive | GPR119 counter inactive
O=C(NNC1=NCCC1)c1ccc(Br)cc1	none
COc1cc(NC(=O)NCc2cccs2)c2ncccc2c1	GPR151 activ 5.6 | GPR151 conf act inactive | GPR119 counter inactive
COc1ccc(CC(=O)NNC(=O)c2ccc(Cl)cc2)cc1OC	GPR151 activ 5.3 | GPR151 conf act inactive | GPR119 counter inactive
COc1ccc(CNC(=O)c2ccc(Cl)c([N+](=O)[O-])c2)cc1	none
OC(c1ccccc1)c1ccccn1 (centres undefined)	none
COc1cccc(C(=O)N2CCN(Cc3ccccc3OC)CC2)c1	none
CCOC(=O)C1=CN(C(C)C)C=C(C(=O)OCC)C1c1ccc(OC)cc1OC	GPR151 activ 5.4 | GPR151 conf act inactive | GPR119 counter inactive
Cc1ccc(/C=C2\SC(=S)N(C)C2=O)o1	none
COC(=O)c1ccc(Cn2cnc3c(nnn3-c3cc(C)cc(C)c3)c2=O)o1	GPR151 activ 5.0 | GPR151 conf act inactive | GPR119 counter inactive
Cc1ccccc1NC(=S)NCc1cccnc1	GPR151 activ 8.3 | GPR151 conf act inactive | GPR119 counter inactive
O=C(NC1CCN(Cc2ccccc2)CC1)c1cnc(NC2CCN(Cc3ccccc3)CC2)s1	none
COC(=O)C1=CN(C)C=C(C(=O)OC)C1c1cccc(OCc2ccccc2)c1	none
COc1cc(C(=O)Oc2ccc([N+](=O)[O-])c3cccnc23)cc(OC)c1OC	none
CCC1CN(CCC(=O)NCCc2nc3ccccc3[nH]2)Cc2cc(OC)ccc2O1 (centres undefined)	GPR151 activ 7.0 | GPR151 conf act inactive | GPR119 counter inactive
Cc1cc(Nc2ccccc2)nc(Nc2ccc(-n3ccnc3)cc2)n1	none
O=C(NCCN1CCNCC1)c1c(O)c2c([nH]c1=O)CCCC2	none
COc1cc(NC(=O)c2c(C)cc3ccccn23)cc(OC)c1OC	GPR151 activ 7.3 | GPR151 conf act inactive | GPR119 counter inactive
Cc1[nH]c(-c2ccc(F)cc2)cc1C(=O)N1CCOCC1	GPR151 activ 5.8 | GPR151 conf act inactive | GPR119 counter inactive
CCN(CC)C(=O)C(=O)c1cn(CC(=O)NC2CCCC2)c2ccccc12	none
Cc1cccn2c(CN3CCN(c4ccncc4)CC3)c(C(=O)N3CCCCC3)nc12	GPR151 activ 5.2 | GPR151 conf act inactive | GPR119 counter inactive
CSc1ccc(/C=C/C(=O)c2ccc(NC(=O)c3cc(N)cc(N)c3)cc2)cc1	none
COCc1cc(C)nc2sc3c(=O)n(Cc4ccccc4)nnc3c12	none
CCOC(=O)C(CC)Sc1nc2c(c(=O)[nH]c(=O)n2C)n1CC(N)=O (centres undefined)	none
NC(=O)C1CCN(Cc2cccc(Cl)c2)CC1	GPR151 activ 5.1 | GPR151 conf act inactive | GPR119 counter inactive
COC(=O)c1ccc(NC(=O)Cn2nc3n(C)c4ccccc4n3c(=O)c2=O)cc1	GPR151 activ 8.8 | GPR151 conf act inactive | GPR119 counter inactive
CCCOc1ccccc1/C=C1/C(=O)ON=C1C	GPR151 activ 7.4 | GPR151 conf act inactive | GPR119 counter inactive
Cc1ccc(-n2nc(C)cc2/N=C/N(C)C)cc1	GPR151 activ 5.4 | GPR151 conf act inactive | GPR119 counter inactive

Screening data from PubChem BioAssay.
